High-throughput results deposited in PubChem by National Center for Advancing Translational Sciences (NCATS).
Sampled rows, rich in hits. Any-hit rate of the full collection: about 2.8%.
PI4K2A block – inhibitors of human PI4K2A; purified PI4K2A, ADP-Glo luminescence, 1 h; stronger effect = lower value; 420,000 tested, 0.13% active; AID 1346378; activity change, negative = inhibition, % at 76.9 µM; Q9BTU6; in the data active = activity change below about -50%; inconclusive = mostly about -30% to -49%;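 also: -100% = wells without enzyme as full effect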
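In this quantitative HTS, ADP production by PI4K2A was quantified luminescently after 1 h at ambient temperature; 100 microM adenosine served as plate-quality control.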
POLH inh – DNA polymerase eta (human) inhibition | Q9Y253 | 390,000 tested, 1.2% active | recombinant Pol eta, fluorescent DNA replication assay | Potency, µM (series often up to 114 µM), inactives show at the highest dose activity change, negative = inhibition, actives largely listed as inhibitors; also: potency is read from the fitted curve at half-maximal effect; % is scaled to controls: 0 for no effect and ±100 for the full control effect
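Pol eta at 10 nM preincubated with compounds 15 min at room temperature; reaction started with fluorescent substrate (50 nM final) and read kinetically at 0 and 10 min.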
PI5P4K alpha inh – inhibitors of human PI5P4K alpha; P48426; PI5P4Kalpha enzyme, ADP-Glo luminescence, 60 min; stronger effect = lower value; max response, %; 330,000 tested, 1.2% active; active = max response of -50% or lower; inconclusive = between -30% and -50%; inactive = -30% or higher; also: value at the top dose of about 77 µM; % is scaled to controls: 0 for no effect and ±100 for the full control effect
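qHTS, 1536-well: enzyme/substrate mix, compound by pin tool, 5 microM ATP final; RT 60 min; ADP-Glo reagents 1 (45 min) then 2 (30 min); luminescence.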
POLI inh – blocks human DNA polymerase iota activity; 390,000 tested, 1% active; AID 588590; Q9UNA4; Pol iota fluorescent replication assay, 10 min; Potency, µM (top dose mostly 115 µM), without a hit: at the top dose activity, negative = inhibition, usual class: inhibitors; also: potency is read from the fitted curve at half-maximal effect
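Fluorescent replication assay read twice, at 0 min and 10 min after adding 50 nM (final) substrate. Enzyme (10 nM) and compounds were first incubated 15 min at room temperature; enzyme-free buffer wells were negative controls.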
POLB inh – DNA polymerase beta (human) inhibition. Pol beta primer extension/strand displacement, fluorescence kinetic. Potency, µM (top dose mostly 114 µM), for the others: at the top dose activity change, negative = inhibition, most hits filed as inhibitors. 340,000 tested, 1.3% active. AID 485314; also: potency is read from the fitted curve at half-maximal effect; % is scaled to controls: 0 for no effect and ±100 for the full control effect
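Enzyme-only controls used 10 nM Pol beta; buffer lacking enzyme served as negative control. Compound preincubated 15 min, then 50 nM substrate added; 0 and 10 min reads at room temperature.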
Pol kappa inh – DNA polymerase kappa (human) inhibition; AID 588579; purified Pol kappa, fluorescent DNA synthesis assay, 10 min; 400,000 tested, 0.53% active; Q9UBT6; Potency, µM (doses to about 107 µM), for the others: at the highest dose activity, negative = inhibition, usual class: inhibitors; also: potency is read from the fitted curve at half-maximal effect; % is scaled to controls: 0 for no effect and ±100 for the full control effect
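Inhibition of 10 nM Pol kappa is measured by a fluorescent read-out at 0 and 10 min following addition of 50 nM substrate (final), with a 15-min room-temperature compound preincubation.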
* hit, by the source's call; u = inconclusive; x = no result shown; ! = not confirmed by another sample; [ ] = another dose, or the depositor's remark. Unless noted, calls follow the shape of the dose curve; as a rule, active = well fitted inhibition curve with a large enough effect; inconclusive = small, poorly fitted or top-dose-only effect, or another doubt; inactive = no such curve, though single readings can be large or run the other way.

SMILES	PI4K2A block	POLH inh	PI5P4K alpha inh	POLI inh	POLB inh	Pol kappa inh
Fc1ccc(Nc2nnc(C(F)(F)F)s2)cc1Cl	3	-15%	31	54%	3%	-11%
O=C(NC(Cc1ccccc1)C(=O)O)/C(=C\c1ccco1)NC(=O)c1ccco1 (stereo not drawn)	-9	-21%	-2	45%	u	-19%
O=C(O)c1ccc(NC(=O)c2ccc3c(c2)C(=O)N(c2ccccc2)C3=O)cc1	-6	-11%	1	-17%	2%	14%
CCOC(=O)c1cc(NC(=O)c2ccccc2)c(=O)n2c1oc1ccc(Cl)cc12	-4	-3%	x	6%	8%	9%
O=C(O)c1cc(N/N=C/c2cccs2)ccc1Cl	x	x	x	x	22µM*	x
CCN(CC)c1nc(N)c2c(N)nc(OC)cc2c1C#N	u	-14%	-6	8.9µM*	x	-17%
C/C=C(\C)C(=O)Nc1cccc(C2=NOC3(C2)C[C@@H](C(N)=O)N(C(=O)c2ccccc2C(=O)c2ccccc2)C3)c1 (stereo partly drawn)	-1	-18%	3	40%	13%	-4%
COc1ccc(O)c(/C=N/NC(=S)Nc2cccc(S(=O)(=O)N(C)C)c2)c1	22	-9%	-56*	11%	-2%	-14%
N=c1oc2cc(O)ccc2cc1C(=O)Nc1ccc(Cl)cc1	2	79µM*	6	9%	1%	-9%
COc1cc(N(C)C)ccc1C=c1c2ccccc2n2c1cc(-c1ccccc1)[n+]2C	u	22µM*	u	u	x	u
O=C(NCCO)c1ccc2nc(-c3ccco3)c(-c3ccco3)nc2c1	u	3.5µM*	-16	2.5µM*	50µM*	25µM*
Cc1ccc(C(=O)CSc2nnc(-c3ccco3)n2C)cc1	-1	-4%	-56*	21%	60%	-19%
Cc1ccccc1NC(=O)COC(=O)c1ccc(S(C)(=O)=O)c([N+](=O)[O-])c1	-7	89µM*	6	u	u	-4%
COc1cc(C)ccc1OCCSc1nnc(-c2ccc(C)cc2)o1	2	x	x	18%	-13%	-6%
O=C1CCCN1CCCNc1ccc2nnc(CCC(=O)N3CCN(c4ccccc4)CC3)n2n1	-1	-9%	-1	-3%	u	-21%
CC(=O)c1ccc(NS(=O)(=O)c2cccc(S(=O)(=O)c3ccc(Cl)cc3)c2)cc1	-5	-5%	x	89µM*	5%	u
Cn1c(=O)cnc2cnc(OCc3ccccc3)nc21	x	x	x	x	x	1%[60.1 µM]
C=CCn1c(C)cc(C(=O)COC(=O)c2ccc3c(c2)NC(=O)CS3)c1C	-9	u	u	u	40µM*	u
CS(=O)(=O)Nc1cccc(-c2cncnc2NCc2cccnc2)c1	x	x	x	x	x	2%[60.1 µM]
O=C(C1CCCN(S(=O)(=O)c2cccc3nsnc23)C1)N1CCN(c2cccc(Cl)c2)CC1 (stereo not drawn)	-2	-7%	x	1%	23%	-5%
CCOc1ccc(Nc2nc(N)c3ccccc3n2)cc1	-80*	-20%	-28	-7%	5%	-2%
COc1ccc(C=C2OC(=O)C(C(C)=O)=C2O)cc1	-10	-4%	-54*	x	x	x
Oc1cccc(C=NCc2ccccc2)c1O	-10	u	-58*	7.9µM*	3.5µM*	14µM*
COc1cccc(NC(=O)Nc2c(-c3ccc(F)cc3)nc3ncccn23)c1	2	x	x	x	x	x
Cc1ccc2c(c1C)NC(C(=O)O)C1CC=CC21 (stereo not drawn)	-18	3.5µM*	x	u	2.5µM*	3.2µM*
